Only a selection was taken, and hits are over-represented in it overall.
Tb PYK inh = inhibitors of Trypanosoma brucei pyruvate kinase | Q57TT1 | Potency, µM (titrated, usually from 76.8 µM), for the others: top-dose activity, negative = inhibition, most hits filed as inhibitors | 0.12% of 410,000 active | TbPYK enzyme, Kinase-Glo Plus ATP luminescence, 45 min; note: potency is the fitted concentration of half-maximal effect; % is set by controls: 0 for no effect and ±100 for the full control effect; nearly all actives have a fitted effect of over 50% in size
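T. brucei PYK with substrate was exposed to pin-transferred compounds across a concentration series, then started with 130 uM ADP (final). After 45 min at room temperature, Kinase-Glo Plus luminescence was read, normalized and curve-fitted.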
Cycloheximide cs = counter-screen for Shiga toxin inhibitors: cycloheximide protein synthesis inhibition. max response, %. 12% of 300,000 active. cell reporter, cycloheximide protein synthesis inhibition counterscreen. AID 2314; in the data active = max response mostly above about 13%, no sharp cut-off; inactive = mostly below about 14%; note: read at 38.3 µM for the half of the compounds with a filed dose; 0% is about no effect
Shiga toxin inh = inhibitors of Shiga toxin in Vero cells; Vero cells, Shiga toxin protein synthesis inhibition reporter; inhibition, % at 38.7 µM; 9.2% of 290,000 active; in the data active = inhibition mostly above about 28%, no sharp cut-off; inactive = mostly below about 43%; note: 0% is about no effect
Giardia FBPA inh = inhibitors of Giardia lamblia fructose-1,6-bisphosphate aldolase. purified Giardia FBPA. AID 2451. A8B2U2. Potency, µM (top dose mostly 59.6 µM), inactives show at the top dose activity, negative = inhibition, actives largely listed as inhibitors. 0.71% of 290,000 active; note: potency is the fitted concentration of half-maximal effect; % is set by controls: 0 for no effect and ±100 for the full control effect; nearly all actives have a fitted effect of over 55% in size
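Giardia FBPA (40 nM reagent) was preincubated 10 min at RT with compound (up to 57.5 uM final), then substrate plus GAPDH/TPI/NAD/arsenate coupling system with diaphorase/resazurin was added; resorufin fluorescence (525/598 nm) was read after 20 min.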
LmPK inh = LmPK (Leishmania mexicana) enzyme inhibition. Potency, µM (titrated, usually from 57.5 µM), inactives show top-dose activity change, negative = inhibition, usual class: inhibitors. purified LmPK, Kinase-Glo ATP luminescence, 1 h. 0.37% of 290,000 active; note: potency is the fitted concentration of half-maximal effect; % is set by controls: 0 for no effect and ±100 for the full control effect
Target sequence (Q27686 whole entry, looked up): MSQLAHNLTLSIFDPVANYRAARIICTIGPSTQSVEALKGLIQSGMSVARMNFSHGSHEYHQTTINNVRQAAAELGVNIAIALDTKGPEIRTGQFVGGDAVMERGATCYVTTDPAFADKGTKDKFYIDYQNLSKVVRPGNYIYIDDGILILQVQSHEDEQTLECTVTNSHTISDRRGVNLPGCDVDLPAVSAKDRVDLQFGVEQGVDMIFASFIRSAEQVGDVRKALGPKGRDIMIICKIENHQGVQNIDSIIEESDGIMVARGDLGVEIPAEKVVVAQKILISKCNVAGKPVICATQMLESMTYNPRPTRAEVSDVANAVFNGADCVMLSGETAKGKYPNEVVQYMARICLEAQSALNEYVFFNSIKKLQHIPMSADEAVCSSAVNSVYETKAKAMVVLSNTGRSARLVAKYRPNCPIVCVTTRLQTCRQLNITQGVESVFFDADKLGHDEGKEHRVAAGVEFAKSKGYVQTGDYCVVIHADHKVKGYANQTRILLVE
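Kinase-Glo luminescence read after 1 h RT reaction of 0.1 nM LmPK with 0.5 mM PEP and 0.1 mM ADP. Activity scaled between uninhibited and enzyme-free controls.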
RE007 growth inh = less growth of the S. pombe RE007 Vpr strain. S. pombe RE007 Vpr strain, BacTiter-Glo ATP luminescence, 24 h. Potency, µM (highest dose often 92.2 µM), inactives show top-dose activity change, negative = less growth, actives largely listed as inhibitors. 0.21% of 360,000 active. AID 651644; active = well fitted falling curve with a large enough effect; inconclusive = small, poorly fitted or top-dose-only effect; inactive = no such curve, though single readings can be large or run the other way; note: potency is the fitted concentration of half-maximal effect; % is set by controls: 0 for no effect and ±100 for the full control effect; nearly all actives have a fitted effect of over 50% in size
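Fission yeast RE007 carrying one integrated HIV-1 vpr copy, seeded at OD 0.01 in PMG+AL medium with 23 nL pinned compound. Grown 24 h at 30 degrees; viability read by BacTiter-Glo luminescence after 5 min.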
Active calls of the source: *; u = inconclusive; x = not tested or not shown; + = active, no number; [ ] = another dose, or the depositor's remark. Unless noted, calls come from the whole dose curve; as a rule, active = well fitted curve in the direction sought with a large enough effect; inconclusive = small, poorly fitted or top-dose-only effect, or another doubt; inactive = no such curve, though single readings can be large; an effect the other way counts as inactive or inconclusive.

SMILES	Tb PYK inh	Cycloheximide cs	Shiga toxin inh	Giardia FBPA inh	LmPK inh	RE007 growth inh
COc1cnn(-c2ccc(C)cc2)c(=O)c1Br	-3%	39*	61	6%	2%	28%
Cc1cc2nc3c(=O)[nH]c(=O)nc-3n(CC(O)C(O)C(O)COP(=O)(O)O)c2cc1C (stereo not given)	-5%	3	-9	u	x	x
COc1ccc(NC(=O)N2CC3(CCNCC3)C2)cc1	-9%	x	x	0%	x	x
O=C(CCN1CCN(c2ccccc2F)CC1)Nc1ccccc1F	-1%	18*	34	2%	-7%	-4%
COc1ccc(-n2ncc(C(=O)NCc3cccs3)c2C2CCN(C(=O)OC(C)(C)C)CC2)cc1	0%[15.4 µM]	x	x	x	x	x
CC(=O)/C=C(\C)Nc1ccc(-c2cnc(-c3ccccc3)o2)cc1	-2%	83*	130*	-6%	-4%	-19%
COc1ccc(NC(=O)c2oc3ccccc3c2NC(=O)Cc2ccc(F)cc2)c(OC)c1	0%	x	x	x	x	x
Cc1ccc(NC(=O)c2nnn(-c3cccc(C(F)(F)F)c3)c2N)cc1	2%	-2	54	4%	-4%	-5%
COC(=O)c1ccc(COc2ccc(C(C)(C)C)cc2)o1	1%	90*	145*	4%	6%	x
COc1cc(/C=C2\SC(=O)N(c3ccccc3Cl)C2=O)cc([N+](=O)[O-])c1O	-9%	2	7	-2%	-4%	35µM*
CC(=O)Nc1cccc(NC(=O)c2cc3ccccc3o2)c1	0%	33*	49	-16%	-20%	-21%
Brc1ccc(CSc2ncn[nH]2)cc1	2%	-2	-5	-10%	1%	11%
Cc1cc(NC(=O)/C=C/c2cccc(Cl)c2)n(-c2nc3ccccc3[nH]2)n1	0%	66*	+	-2%	-6%	-20%
CC(C)(C)c1ccc(NC(=S)NCc2cccs2)cc1	1%	23*	54	0%	6%	-19%
COc1ccccc1/C=C1\CCC(C2CCCC2)C1=O (stereo not given)	-1%	34*	43*	1%	-6%	-22%
CC(=O)c1ccc(NC(=O)c2onc(C)c2Cl)cc1	3%	39*	96*	-3%	-3%	12%
COc1ccc2c(c1)O[C@@H](c1cccc(C(F)(F)F)c1)[C@H](OC(=O)N[C@H](C)C1CCCCC1)C2=O	x	x	x	3%	x	x
C/C(CCN1CCCCc2nc(C)c(C)cc21)=N\OC[C@@H](O)COCc1ccco1	x	x	x	-1%[12.9 µM]	x	x
COCCn1c(C)cc(C(=O)CSc2nncn2-c2ccccc2)c1C	-7%	12	26	-1%	3%	-19%
COc1ccccc1C(=O)O/N=C(/C)c1ccc(N2C(=O)C3CCCCC3C2=O)cc1 (stereo not given)	3%	12	-1	1%	3%	5%
O=C(Nc1nc2ccccc2[nH]1)c1ccc(OC(F)F)cc1	-4%	19*	59*	21%	u	-20%
O=C(O)CCNc1cc2ccccc2cc1C(=O)O	-26%	-4	20	4.5µM*	10%	-7%
COc1ccccc1C(=O)Nc1nnc(C)s1	-1%	39*	81*	4%	-14%	11%
CN1CCN(c2ccc(NC(=S)NC(=O)c3cccc4c(Br)cccc34)cc2)CC1	-4%	-1	-3	-16%	8%	3%
COc1ccc(NC(=O)C(=O)NCCc2csc3nc(-c4ccccc4C)nn23)cc1	5%	x	x	x	x	x
SMILES	Tb PYK inh	Cycloheximide cs	Shiga toxin inh	Giardia FBPA inh	LmPK inh	RE007 growth inh
Cn1c(N)c(C(=O)COC(=O)c2cc(-c3ccco3)nc3ccccc23)c(=O)n(Cc2ccccc2)c1=O	x	11	-8	-8%	3%	x
Cc1cc(C)nc(N/N=C/c2ccccc2OCc2ccc(Cl)cc2)n1	6%	13	41	-7%	-2%	-9%
O=C(NCc1ccc(F)cc1)c1ccc2c(c1)nnn2C1CCCC1	-5%	x	x	x	x	x
O=C(CNC(=O)c1ccc(Cl)cc1Cl)OCc1nnc(-c2ccccc2Br)o1	0%	x	x	x	x	14%
O=P(C(=Nc1ccc(Cl)cc1)N1CCOCC1)(N1CCOCC1)N1CCOCC1	-17%	-3	17	5%	-5%	4%
CCCCc1ccc(-c2nc(NC(=O)C3C4CCC(O4)C3C(=O)O)sc2C)cc1 (stereo not given)	x	44*	58*	-15%	1%	x
Cc1ccc(OCCSc2nc(N)cc(N)n2)cc1	4%	53*	130*	-1%	0%[11.5 µM]	-12%
COc1ccc(/C=N/Nc2nc(-c3cccnc3)nc3ccccc23)cc1OC	-4%	31*	62*	u	u	-22%
Cc1ccc(CNC(=O)c2sc3nc4n(c(=O)c3c2C)CCCC4)cc1	-2%	x	x	x	x	x
Cc1cc2c(cc1NC(=O)c1ccc(C(C)(C)C)cc1)n(C)c(=O)c(=O)n2C	-6%	x	x	x	x	x
O=C(CSc1nnc2ccccn12)c1ccc2c(c1)OCCO2	-13%	25*	37*	2%	u	0%
CN(C)c1cc(O)c(C(=S)Nc2ccccc2)c(N(C)C)c1	-1%	22*	41*	u	0%	-11%
CC1=C(C(=O)Nc2ccccn2)C(c2ccc3c(c2)OCO3)C2=C(CC(C)(C)CC2=O)N1 (stereo not given)	2%	16*	31	2%	-4%[11.5 µM]	-14%
COc1ccccc1C(=O)ON=C1c2ccccc2-c2ccccc21	-16%	19*	29	-7%	1%	-9%
c1ccc(-c2csc(NC3CCCCC3)n2)cc1	-4%	56*	148*	0%	0%	-6%
O=C1OC2C(O)C(O)OC2C1O (stereo not given)	-8%	x	x	x	x	x
CCOC(=O)c1sc(NC(=S)NC(=O)c2ccco2)nc1C	2%	42*	50	-27%	-1%	0%
CC(=O)Nc1ccc(S(=O)(=O)N2CCc3nc(-c4ccccc4)c4c(c3C2)CO[C@@H](C)C4)cc1	x	x	x	6%[12.9 µM]	-1%[11.5 µM]	x
CSCC[C@H](NC(=O)[C@H](CCCN=C(N)N)NC(=O)[C@@H]1CCCN1C(=O)[C@H](Cc1ccccc1)NC(=O)[C@H](C)NC(=O)[C@H](CC(C)C)NC(=O)[C@H](Cc1ccc(O)cc1)NC(=O)[C@H](CC(N)=O)NC(=O)[C@@H](N)CCSC)C(N)=O	x	-4	-15	5%	x	x
CCOC(=O)CC(NC(=O)c1cc2c(=O)n3cccc(C)c3nc2s1)c1ccc(OCC)c(OC)c1 (stereo not given)	4%	x	x	x	x	x
Cc1cccc(NC(=S)N/N=C/c2ccc3c(c2)OCO3)c1	-1%	49*	+	29%	-1%	-19%
Fc1ccc(C2=CC(c3cccs3)n3nnnc3N2)cc1 (stereo not given)	0%	27*	59*	3%	-1%	12%
S=C(N/N=C/c1ccc(Cl)cc1)N1CCOCC1	-17%	41*	97*	u	2%	-3%
COc1ccc(CC(=O)O/N=C(\N)Cc2cccc3ccccc23)cc1OC	5%	2	-3	-9%	0%	-2%
COc1cccc(CN(C(=O)COc2ccc(Cl)c(C)c2)C2CCS(=O)(=O)C2)c1 (stereo not given)	-3%	x	x	x	x	x
COCCN(Cc1nc(-c2ccc(-c3ccccc3)cc2)oc1C)C(C)C	7%	31*	38*	-2%	8%	-18%
COCCCN1C(=O)c2oc3ccccc3c(=O)c2C12C(=O)N(C)c1ccccc12 (stereo not given)	0%	x	x	x	x	x
